# Assay outcomes deposited in PubChem BioAssay by several laboratories.
# Not all results are given here.
# PostGolgi yeast – growth inhibition of a yeast mutant, post-Golgi transport screen; post-Golgi transport phenotypic cell assay; inhibition, % at 10 µM; 98,000 compounds, 0.9% hits;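 further: yeast cells grown in 1536-well plates; yeast grown about 18 h at 30C before absorbance read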
# CYP2C9 activ – activators of human CYP2C9 | AID 1024 | P11712 | activation factor at 5 µM | recombinant CYP2C9, luciferin-H conversion, luminescence; hits give high values; factor 1 = untreated enzyme, 0 = blocked | 96,000 compounds, 1.4% hits;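 active means activation factor of 2 or more for CYP2C9 at a 5 µM dose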
# Target sequence (P11712 whole entry, looked up): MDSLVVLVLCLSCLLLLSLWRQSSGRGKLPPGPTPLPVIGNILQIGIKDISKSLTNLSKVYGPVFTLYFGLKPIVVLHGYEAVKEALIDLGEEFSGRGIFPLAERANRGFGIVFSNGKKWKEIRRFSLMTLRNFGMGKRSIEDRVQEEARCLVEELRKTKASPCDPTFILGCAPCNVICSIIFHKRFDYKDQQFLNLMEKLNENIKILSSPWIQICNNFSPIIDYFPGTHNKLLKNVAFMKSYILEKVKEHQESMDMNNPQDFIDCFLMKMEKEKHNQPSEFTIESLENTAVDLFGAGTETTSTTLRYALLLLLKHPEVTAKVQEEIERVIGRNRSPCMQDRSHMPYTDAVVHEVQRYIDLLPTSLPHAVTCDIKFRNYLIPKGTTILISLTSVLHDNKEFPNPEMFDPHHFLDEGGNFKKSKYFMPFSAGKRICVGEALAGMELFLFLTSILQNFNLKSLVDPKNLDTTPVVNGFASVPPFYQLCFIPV
# CYP2C9 inhib – blocks human cytochrome P450 2C9; inhibition, % at 5 µM; CYP2C9 Supersomes, luciferin-H conversion, luminescence; AID 777; 96,000 compounds, 20% hits;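 active means blocking of liver enzyme CYP2C9 beyond about 50% at 5 µM, limit read from the data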
# PostGolgi ctrl – inhibits growth of the yeast control strain. AID 738. efflux-deficient yeast background strain, growth absorbance A615, 16 h. 98,000 compounds, 5% hits. inhibition, % at 10 µM
# CYP2C19 inhib – inhibitors of human CYP2C19 | P33261 | CYP2C19 Supersomes, luciferin-H EGE luminescence, 30 min | inhibition, % at 5 µM | 96,000 compounds, 21% hits | AID 778;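 active means CYP2C19 inhibition above a set limit at 5 µM in the primary screen, cut at about 50% in these data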
# CYP2C19 act – activators of human cytochrome P450 2C19; 96,000 tested, under 10 active; P33261; recombinant CYP2C19, luciferin-H EGE luminescence; hits give high values; 0 = fully inhibited enzyme, 1 = untreated enzyme; activation factor at 5 µM; AID 1025;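 active means activation factor of at least 2 at 5 µM in the primary screen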
# Numbers stand for hits; . = inactive; / = no result shown. Unless noted, no stated cut-off is given here; in the data, active means inhibition above about 30%; inactive means the rest.
SMILES,PostGolgi yeast,CYP2C9 activ,CYP2C9 inhib,PostGolgi ctrl,CYP2C19 inhib,CYP2C19 act
CCOC(=O)/C=C(\C)Nc1cc(C)nn1-c1ccccc1,.,.,.,.,.,.
CC(=O)Nc1cc2c(cc1C(=O)c1ccccc1)OCCO2,.,.,.,.,.,.
O=C(CSc1ccc2c(c1)OCCO2)Nc1ccc(Br)cc1,.,.,74.9,.,95.4,.
CCN1C(=O)c2cccc3cccc1c23,.,4.1,.,.,.,.
Cn1nc(C(F)(F)F)c(/C=N/OC(=O)c2ccccc2)c1Sc1ccc(Cl)cc1,.,.,89,.,.,.
CCC(CC)NCc1ccc(OC)cc1OC,.,.,.,.,.,.
CC1Cc2ccccc2N1S(=O)(=O)c1cccc(C(=O)NC2CC2)c1 (stereo unspecified),.,.,.,.,.,.
N#Cc1ccc(N2CCCC2C(=O)O)c([N+](=O)[O-])c1 (stereo unspecified),.,.,.,.,.,.
O=C(C1COc2ccccc2O1)N1CCn2c(nc3ccccc32)C1 (stereo unspecified),.,.,.,.,85,.
CC1CN=C(N(C(=O)Nc2ccccc2)c2ccc(F)cc2)S1 (stereo unspecified),.,.,76,.,76,.
Cc1cccc(OCCCCCn2ccnc2)c1C,.,.,100,.,100,.
C=CCSc1nnc(NC(=O)c2cccc(S(=O)(=O)N3CCOCC3)c2)s1,.,.,.,.,.,.
C1=C(c2ccccc2)CCN(c2nc3ccccc3n3cnnc23)C1,.,.,.,.,.,.
Cc1ccc(C(=O)CSc2nnc(-c3ccco3)n2Cc2ccccc2)cc1,.,.,62,.,58,.
Cc1cc(Nc2nc3ccccc3nc2Cl)n(-c2ccccc2C)n1,.,.,.,.,89.0,.
Cc1cc(C(F)F)n2ncc(C(=O)NC3CCCCCC3)c2n1,.,.,.,.,.,.
CC12CCC(C(=O)N3CCCc4ccccc43)(CC1=O)C2(C)C (stereo unspecified),.,.,.,.,.,.
O=C(CCl)Oc1ccc2occ(C(=O)c3cccs3)c2c1,.,.,.,.,.,.
CCN(CC)C(=O)Cn1cnc2sc(C(=O)Nc3cc(OC)c(OC)c(OC)c3)c(C)c2c1=O,.,.,92.4,.,79.3,.
Cc1ccc(S(=O)(=O)Cc2cn3cccnc3n2)cc1,.,.,.,.,.,.
COc1ccccc1NC(=O)CN1CCC(n2nnc3cc(F)ccc32)CC1,.,.,.,.,97,.
COc1ccccc1C/C(N)=N/OC(=O)c1ccc(C)c([N+](=O)[O-])c1,.,3.4,.,.,.,.
CN(C)C(=O)CSc1nnc(C23CC4CC(CC(C4)C2)C3)o1,.,.,.,.,.,.
Cc1ccc(CNC(=O)CCS(=O)(=O)c2ccc(Br)s2)cc1,.,.,.,.,.,.
CCC(C)(C)n1nnnc1C(c1ccc(N(C)C)cc1)N1CCN(C2CCCCC2)CC1 (stereo unspecified),.,.,.,.,.,.
SMILES,PostGolgi yeast,CYP2C9 activ,CYP2C9 inhib,PostGolgi ctrl,CYP2C19 inhib,CYP2C19 act
O=C(c1ccccc1)N1CCN(C(=O)N2CCOCC2)CC1,.,.,.,.,.,.
CCOC(=O)Nc1ccc(S(=O)(=O)NCc2ccccc2)cc1,.,.,.,.,.,.
CCn1c2ccccc2c2cc(NS(=O)(=O)c3ccccc3C)ccc21,.,.,81,.,66,.
CN(Cc1nc(-c2ccncc2)no1)S(=O)(=O)c1ccccc1,.,.,72,.,99,.
CC(=O)NC1C(=O)N(C)c2ccc(Br)cc21 (stereo unspecified),.,.,.,.,.,.
CC(C)Nc1nc(-c2ccccc2)nc(-n2ccnc2)n1,.,.,.,.,.,.
COc1ccc(-c2nc3nc(C)cc(C)n3n2)cc1,.,.,.,.,.,.
CC(C)Cn1c(Br)nc2c1c(=O)n(CCC#N)c(=O)n2C,.,.,.,.,.,.
O=C(NCc1nc(-c2ccccc2)no1)c1ccc(Br)o1,.,.,.,.,72,.
COc1nc(N/N=C/c2ccccc2F)nc(N2CCCCC2)n1,.,.,.,.,.,.
CC1(C)Cc2c(c(N3CCCC3)nc3sc4c(N5CCN(CCO)CC5)ncnc4c23)CO1,.,/,/,.,/,/
